Experimental findings from ChEMBL document CHEMBL1961873, “Compounds: GSK PKIS; Assays: Nanosyn kinase panel” (2012) are described below.

In test [1] the target is Mast/stem cell growth factor receptor Kit (Homo sapiens) (UniProt P10721). The conditions noted are these: at 1 µM.
The subject of test [2] is Mast/stem cell growth factor receptor Kit (Homo sapiens), P10721 [D816V]. As to conditions: at 0.1 µM.
Test [3] shares this test system. As to conditions: at 1 µM.
For test [4], the system named is Mast/stem cell growth factor receptor Kit (Homo sapiens), P10721 [T670I]. As to conditions: at 0.1 µM.
Test [5] has the same test system. As to conditions: at 1 µM.
For test [6], the system named is Mast/stem cell growth factor receptor Kit (Homo sapiens), P10721 [V560G]. As to conditions: at 0.1 µM.
Test [7] shares this test system. The conditions noted are these: at 1 µM.
Test [8] has as its target Tyrosine-protein kinase Lck (Homo sapiens) (UniProt P06239). The conditions noted are these: at 0.1 µM.
For test [9] the target is unchanged. The conditions noted are these: at 1 µM.
The target in test [10] is Leukocyte tyrosine kinase receptor (Homo sapiens) (UniProt P29376). As to conditions: at 0.1 µM.
For test [11] the target is unchanged. As to conditions: at 1 µM.
For test [12], the target named is Tyrosine-protein kinase Lyn (Homo sapiens) (UniProt P07948). As to conditions: at 0.1 µM.
Test [13] has the same target. As to conditions: at 1 µM.
Test [14] has the same target. The conditions noted are these: at 0.1 µM. This is another data set of the same source.
Test [15] shares this target. The conditions noted are these: at 1 µM. The source holds these as a separate data set.
For test [16], the target named is T1, Tyrosine-protein kinase Mer (Homo sapiens) (UniProt Q12866).
T1 sequence (whole entry): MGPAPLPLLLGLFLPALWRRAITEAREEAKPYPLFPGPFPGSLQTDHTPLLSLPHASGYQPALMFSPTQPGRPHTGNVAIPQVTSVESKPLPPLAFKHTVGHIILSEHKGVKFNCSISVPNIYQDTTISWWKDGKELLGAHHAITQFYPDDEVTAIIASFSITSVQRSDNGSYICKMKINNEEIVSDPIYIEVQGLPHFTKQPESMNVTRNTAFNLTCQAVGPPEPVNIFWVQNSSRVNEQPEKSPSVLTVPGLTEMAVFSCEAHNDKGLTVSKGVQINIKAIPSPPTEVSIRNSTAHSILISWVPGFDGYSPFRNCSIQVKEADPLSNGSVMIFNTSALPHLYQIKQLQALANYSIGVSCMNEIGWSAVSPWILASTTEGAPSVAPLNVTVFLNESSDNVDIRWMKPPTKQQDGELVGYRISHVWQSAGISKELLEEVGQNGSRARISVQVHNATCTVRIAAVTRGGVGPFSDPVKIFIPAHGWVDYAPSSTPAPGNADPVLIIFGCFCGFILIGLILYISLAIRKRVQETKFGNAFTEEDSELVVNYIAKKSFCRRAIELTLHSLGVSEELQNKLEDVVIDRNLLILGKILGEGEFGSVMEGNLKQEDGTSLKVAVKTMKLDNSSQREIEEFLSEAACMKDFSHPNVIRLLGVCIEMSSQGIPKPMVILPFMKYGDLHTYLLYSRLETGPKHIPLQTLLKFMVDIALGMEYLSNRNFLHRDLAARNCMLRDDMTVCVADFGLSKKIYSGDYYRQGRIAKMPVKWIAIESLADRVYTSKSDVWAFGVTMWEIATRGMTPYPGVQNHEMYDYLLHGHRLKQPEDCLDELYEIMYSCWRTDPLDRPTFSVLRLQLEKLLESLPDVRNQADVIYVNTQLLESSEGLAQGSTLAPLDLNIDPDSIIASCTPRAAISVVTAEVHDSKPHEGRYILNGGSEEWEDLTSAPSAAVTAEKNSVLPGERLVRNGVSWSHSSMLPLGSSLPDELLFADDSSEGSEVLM
The conditions noted are these: at 0.1 µM.

The target of test [17] is T1, Tyrosine-protein kinase Mer (Homo sapiens). As to conditions: at 1 µM.
In test [18] the target is Hepatocyte growth factor receptor (Homo sapiens) (UniProt P08581). As to conditions: at 0.1 µM.
Test [19] shares this target. As to conditions: at 1 µM.
Test [20] deals with T2, Muscle, skeletal receptor tyrosine-protein kinase (Homo sapiens) (UniProt O15146).
T2 sequence (whole entry): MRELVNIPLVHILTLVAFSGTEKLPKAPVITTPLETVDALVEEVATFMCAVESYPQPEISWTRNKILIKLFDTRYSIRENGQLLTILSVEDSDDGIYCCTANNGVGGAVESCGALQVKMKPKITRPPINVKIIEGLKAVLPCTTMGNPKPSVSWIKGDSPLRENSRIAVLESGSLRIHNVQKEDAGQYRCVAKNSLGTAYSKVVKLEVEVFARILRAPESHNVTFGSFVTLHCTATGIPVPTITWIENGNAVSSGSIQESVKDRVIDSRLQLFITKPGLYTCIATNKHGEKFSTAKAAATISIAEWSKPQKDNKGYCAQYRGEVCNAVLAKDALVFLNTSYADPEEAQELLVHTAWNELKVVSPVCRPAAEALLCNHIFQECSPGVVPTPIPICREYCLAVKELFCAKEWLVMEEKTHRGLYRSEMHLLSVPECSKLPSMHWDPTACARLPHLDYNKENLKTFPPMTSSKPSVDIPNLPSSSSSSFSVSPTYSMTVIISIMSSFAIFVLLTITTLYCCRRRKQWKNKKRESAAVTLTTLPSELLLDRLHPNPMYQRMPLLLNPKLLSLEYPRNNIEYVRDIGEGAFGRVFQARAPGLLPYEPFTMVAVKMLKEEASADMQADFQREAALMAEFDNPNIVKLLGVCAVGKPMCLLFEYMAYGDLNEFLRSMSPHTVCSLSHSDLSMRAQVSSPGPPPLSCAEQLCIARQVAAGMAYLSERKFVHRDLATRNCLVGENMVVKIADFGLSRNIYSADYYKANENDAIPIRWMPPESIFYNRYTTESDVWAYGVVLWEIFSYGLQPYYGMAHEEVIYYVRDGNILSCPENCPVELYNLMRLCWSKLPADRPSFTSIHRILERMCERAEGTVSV
As to conditions: at 0.1 µM.

Tyrosine-protein kinase Lck (Homo sapiens), sequence (P06239 2-509 limits assumed): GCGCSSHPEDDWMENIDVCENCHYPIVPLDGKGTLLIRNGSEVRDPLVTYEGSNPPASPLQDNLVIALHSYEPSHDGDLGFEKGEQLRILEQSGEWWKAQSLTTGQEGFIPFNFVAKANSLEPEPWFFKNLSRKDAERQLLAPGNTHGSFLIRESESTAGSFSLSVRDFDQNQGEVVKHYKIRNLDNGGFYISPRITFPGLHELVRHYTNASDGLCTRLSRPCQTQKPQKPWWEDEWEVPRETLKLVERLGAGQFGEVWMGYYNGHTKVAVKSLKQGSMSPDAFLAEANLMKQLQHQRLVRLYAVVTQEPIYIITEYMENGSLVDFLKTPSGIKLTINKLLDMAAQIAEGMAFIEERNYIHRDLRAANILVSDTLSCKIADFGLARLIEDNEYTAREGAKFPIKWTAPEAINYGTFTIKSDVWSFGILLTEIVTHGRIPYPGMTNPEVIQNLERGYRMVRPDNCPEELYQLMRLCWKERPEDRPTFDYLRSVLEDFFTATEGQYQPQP
Mast/stem cell growth factor receptor Kit (Homo sapiens), P10721 [V560G], sequence (P10721 whole entry V560G): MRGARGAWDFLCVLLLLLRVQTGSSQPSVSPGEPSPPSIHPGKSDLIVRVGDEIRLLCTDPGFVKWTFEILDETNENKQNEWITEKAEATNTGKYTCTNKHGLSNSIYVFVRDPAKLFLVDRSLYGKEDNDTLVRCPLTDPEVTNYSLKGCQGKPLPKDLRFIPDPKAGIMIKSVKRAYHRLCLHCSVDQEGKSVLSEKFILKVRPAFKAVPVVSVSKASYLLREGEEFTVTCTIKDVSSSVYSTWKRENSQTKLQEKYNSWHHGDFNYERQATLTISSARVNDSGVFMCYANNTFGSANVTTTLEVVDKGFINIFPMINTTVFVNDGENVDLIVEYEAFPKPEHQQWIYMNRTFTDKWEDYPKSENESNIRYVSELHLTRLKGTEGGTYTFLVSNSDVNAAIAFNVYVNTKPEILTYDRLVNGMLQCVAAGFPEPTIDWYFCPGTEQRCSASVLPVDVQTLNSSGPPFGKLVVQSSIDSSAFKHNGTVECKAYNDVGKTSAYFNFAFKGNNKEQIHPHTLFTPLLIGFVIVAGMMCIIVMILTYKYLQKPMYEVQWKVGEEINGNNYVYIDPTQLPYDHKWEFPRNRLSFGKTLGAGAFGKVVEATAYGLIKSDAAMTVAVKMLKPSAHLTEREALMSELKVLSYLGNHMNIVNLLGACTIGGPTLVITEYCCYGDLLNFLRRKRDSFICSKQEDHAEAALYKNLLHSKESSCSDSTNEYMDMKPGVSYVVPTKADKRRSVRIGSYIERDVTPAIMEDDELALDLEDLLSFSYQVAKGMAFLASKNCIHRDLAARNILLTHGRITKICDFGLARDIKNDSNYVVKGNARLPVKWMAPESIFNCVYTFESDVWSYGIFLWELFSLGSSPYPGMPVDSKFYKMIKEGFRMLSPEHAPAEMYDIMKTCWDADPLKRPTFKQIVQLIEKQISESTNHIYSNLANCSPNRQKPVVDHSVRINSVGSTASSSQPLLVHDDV
Tyrosine-protein kinase Lyn (Homo sapiens), sequence (P07948 2-512 limits assumed): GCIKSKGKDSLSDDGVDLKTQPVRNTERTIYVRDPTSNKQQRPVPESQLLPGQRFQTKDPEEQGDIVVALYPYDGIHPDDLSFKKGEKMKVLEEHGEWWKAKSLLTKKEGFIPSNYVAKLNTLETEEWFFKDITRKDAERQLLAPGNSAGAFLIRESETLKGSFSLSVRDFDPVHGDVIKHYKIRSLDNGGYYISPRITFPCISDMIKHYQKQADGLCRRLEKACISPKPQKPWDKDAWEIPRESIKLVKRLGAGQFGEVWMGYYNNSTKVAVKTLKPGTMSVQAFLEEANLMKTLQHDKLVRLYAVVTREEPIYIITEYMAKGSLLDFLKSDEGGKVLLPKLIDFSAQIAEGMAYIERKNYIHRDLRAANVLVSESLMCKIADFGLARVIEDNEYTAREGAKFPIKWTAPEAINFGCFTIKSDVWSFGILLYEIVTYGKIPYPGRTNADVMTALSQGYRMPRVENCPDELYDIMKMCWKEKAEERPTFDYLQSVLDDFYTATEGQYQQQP
Mast/stem cell growth factor receptor Kit (Homo sapiens), P10721 [D816V], sequence (P10721 whole entry D816V): as the sequence (P10721 whole entry V560G) above, with G560V, D816V counted along it
Leukocyte tyrosine kinase receptor (Homo sapiens), sequence (P29376 whole entry): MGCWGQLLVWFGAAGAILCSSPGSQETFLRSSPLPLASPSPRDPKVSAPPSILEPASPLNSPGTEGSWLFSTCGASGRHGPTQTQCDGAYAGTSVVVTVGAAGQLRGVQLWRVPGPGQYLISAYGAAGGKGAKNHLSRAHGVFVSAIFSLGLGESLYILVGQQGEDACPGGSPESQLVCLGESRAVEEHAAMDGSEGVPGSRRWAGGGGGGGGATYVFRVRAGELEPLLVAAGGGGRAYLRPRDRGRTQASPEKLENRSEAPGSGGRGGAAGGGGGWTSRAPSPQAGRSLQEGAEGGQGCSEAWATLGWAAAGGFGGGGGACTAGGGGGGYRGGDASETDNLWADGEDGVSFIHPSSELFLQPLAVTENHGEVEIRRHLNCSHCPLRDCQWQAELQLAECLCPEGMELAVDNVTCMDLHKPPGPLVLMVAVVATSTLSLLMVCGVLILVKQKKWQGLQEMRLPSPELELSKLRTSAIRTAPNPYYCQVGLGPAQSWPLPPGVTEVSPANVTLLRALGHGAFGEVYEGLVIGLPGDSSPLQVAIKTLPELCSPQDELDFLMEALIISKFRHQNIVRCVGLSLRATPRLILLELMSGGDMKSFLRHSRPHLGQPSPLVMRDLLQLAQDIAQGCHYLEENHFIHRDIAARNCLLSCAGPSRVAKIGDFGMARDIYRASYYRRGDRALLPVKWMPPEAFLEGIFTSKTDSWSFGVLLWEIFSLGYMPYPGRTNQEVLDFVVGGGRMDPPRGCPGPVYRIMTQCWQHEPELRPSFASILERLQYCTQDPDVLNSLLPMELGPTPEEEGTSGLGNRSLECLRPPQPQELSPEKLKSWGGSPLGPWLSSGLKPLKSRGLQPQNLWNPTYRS
Mast/stem cell growth factor receptor Kit (Homo sapiens), P10721 [T670I], sequence (P10721 whole entry T670I): as the sequence (P10721 whole entry V560G) above, with G560V, T670I counted along it
Mast/stem cell growth factor receptor Kit (Homo sapiens), sequence (P10721 whole entry): as the sequence (P10721 whole entry V560G) above, with G560V counted along it
Hepatocyte growth factor receptor (Homo sapiens), sequence (P08581 whole entry): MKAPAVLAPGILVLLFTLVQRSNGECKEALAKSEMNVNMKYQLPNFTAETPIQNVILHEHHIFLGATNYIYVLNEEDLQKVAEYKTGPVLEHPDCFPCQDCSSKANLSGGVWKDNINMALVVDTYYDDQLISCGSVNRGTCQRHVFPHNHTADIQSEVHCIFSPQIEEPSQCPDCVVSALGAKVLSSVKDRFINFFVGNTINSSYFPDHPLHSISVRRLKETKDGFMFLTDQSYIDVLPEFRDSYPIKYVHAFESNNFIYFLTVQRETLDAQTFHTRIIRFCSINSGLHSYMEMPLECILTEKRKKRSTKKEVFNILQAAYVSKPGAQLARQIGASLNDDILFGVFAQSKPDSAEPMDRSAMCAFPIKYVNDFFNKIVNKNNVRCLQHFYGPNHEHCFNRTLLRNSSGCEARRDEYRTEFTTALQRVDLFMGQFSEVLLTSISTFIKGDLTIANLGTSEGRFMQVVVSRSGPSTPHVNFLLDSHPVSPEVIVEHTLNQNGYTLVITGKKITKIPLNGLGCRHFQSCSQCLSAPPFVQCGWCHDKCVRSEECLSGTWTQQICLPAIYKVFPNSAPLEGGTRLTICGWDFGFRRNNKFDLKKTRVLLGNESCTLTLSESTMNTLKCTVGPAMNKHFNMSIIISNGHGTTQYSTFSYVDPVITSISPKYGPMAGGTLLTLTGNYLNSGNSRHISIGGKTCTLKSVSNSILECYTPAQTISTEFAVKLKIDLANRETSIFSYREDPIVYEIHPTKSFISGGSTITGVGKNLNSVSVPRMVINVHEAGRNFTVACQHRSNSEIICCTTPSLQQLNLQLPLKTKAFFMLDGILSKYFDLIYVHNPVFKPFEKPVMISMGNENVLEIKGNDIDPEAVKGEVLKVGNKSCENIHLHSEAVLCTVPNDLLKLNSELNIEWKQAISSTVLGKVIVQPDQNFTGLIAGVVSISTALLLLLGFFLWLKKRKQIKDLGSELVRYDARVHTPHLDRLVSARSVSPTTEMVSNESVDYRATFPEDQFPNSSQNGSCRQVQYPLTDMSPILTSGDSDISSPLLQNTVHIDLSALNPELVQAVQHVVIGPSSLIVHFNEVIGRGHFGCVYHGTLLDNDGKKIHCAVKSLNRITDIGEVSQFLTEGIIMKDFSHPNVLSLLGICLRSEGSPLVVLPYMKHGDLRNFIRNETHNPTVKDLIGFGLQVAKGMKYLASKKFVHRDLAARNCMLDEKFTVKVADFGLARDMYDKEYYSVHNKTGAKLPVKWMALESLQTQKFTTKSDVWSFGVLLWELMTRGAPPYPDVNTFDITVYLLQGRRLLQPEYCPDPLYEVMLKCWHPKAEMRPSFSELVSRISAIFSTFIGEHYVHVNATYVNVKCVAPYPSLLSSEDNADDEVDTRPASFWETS

Take `NS(=O)(=O)c1ccc(Nc2ncc(-c3ccccc3)o2)cc1`: the inhibition turned out to be 88.6% in [1]; 0.49% in [2]; 2.25% in test [3]; 14.9% in [4]; 58.7% in [5]; 9.24% in test [6]. In addition, the inhibition came to 52.5% in test [7]; 1.77% in test [8]; 6.21% in [9]; 4.12% in test [10]; 6.46% in test [11]; 5.4% in test [12]. Besides, the inhibition in [13] turned out to be 12.4%; in test [14] it was 2.72%; in test [15], 9.48%; in [16], 2.4%; in [17], 5.27%; in test [18], 1.7%. Also, the inhibition was -0.71% in [19] and 3.44% in [20].
`CCNC(=O)O[C@H]1CN[C@H](C#Cc2cc3ncnc(Nc4ccc(OCc5cccc(F)c5)c(Cl)c4)c3s2)C1`: the inhibition is 2.58% in [1]; 2.43% in [2]; 3.63% in test [3]; 2.76% in [4]; 0.45% in [5]; 0.45% in test [6]. For the same molecule, the inhibition in test [7] is 5%; in test [8] it was 3.42%; in [9], 3.76%; in [10], 3.21%; in [11], 2.99%; in [12] it was 5.67%. Further, the inhibition in test [13] is 3.68%; in test [14], 2.23%; in test [15] it was 1.7%; in test [16], 0.26%; in [17], 7.09%; in test [18], 3.78%. Further, the inhibition in test [19] was determined as 1.15%; in test [20], 2.4%.
Take `Nc1ncc(-c2cccc(S(N)(=O)=O)c2)c2scc(-c3ccc(F)c(Cl)c3)c12`: the inhibition in test [1] is 98.1%; in test [2], -0.67%; in test [3] it was 5.44%; in [4], 3.88%; in [5], 5.82%; in test [6] it was 3.89%. Moreover, the inhibition in [7] is 50.5%; in test [8], 12.9%; in [9], 52.4%; in test [10], 10.7%; in test [11], 54.6%; in test [12], 14%. The inhibition was determined as 56.7% in test [13]; 10.5% in [14]; 50% in [15]; 0.36% in test [16]; 10.6% in test [17]; 4.62% in test [18]. The inhibition in [19] was determined as 3.25%; in test [20], 2.5%.
On to `CCOc1ccc2c(-c3ccnc(Nc4cccc(C(F)(F)F)c4)n3)cnn2n1`, for which the inhibition was 17.8% in [1]; 0.23% in test [2]; 2.91% in test [3]; 1.24% in test [4]; 3.49% in [5]; -1.27% in [6]. Further, the inhibition in [7] is 0.29%; in [8], 2.98%; in test [9] it was 7.3%; in test [10], 2.51%; in [11], 1.96%; in test [12] it was 4.33%. Besides, the inhibition in test [13] was 4.33%; in [14], 3.97%; in [15], 3.17%; in test [16], 0.97%; in test [17], 3.35%; in test [18], 3.01%. Further, the inhibition in test [19] came to 3.51%; in [20] it was 2.25%.
Take `CN1CCC(n2cnc(-c3ccc(F)cc3)c2-c2ccnc(Nc3ccccc3)n2)CC1`: the inhibition was 6% in test [1]; 1.84% in [2]; 2.39% in test [3]; 3.38% in [4]; 1.42% in [5]; -1.35% in test [6]. For the same molecule, the inhibition in [7] came to 4.06%; in test [8] it was 4.17%; in test [9], 20.5%; in test [10], 2.75%; in [11], 1.97%; in test [12] it was 4.88%. In addition, the inhibition in [13] is 23.3%; in test [14] it was 2.82%; in test [15] it was 13.9%; in test [16], 0.46%; in test [17], 6.83%; in test [18], -0.26%. For the same molecule, the inhibition in test [19] was 9.59%; in test [20] it was 1.28%.
As to `c1ccc(COc2ccc(Nc3ncnc4ccc(-c5ccco5)cc34)cc2)cc1`, the inhibition was -0.06% in test [1]; -2.23% in [2]; -0.29% in test [3]; 0.67% in [4]; -1.15% in test [5]; 2.08% in test [6]. The inhibition came out at 1.66% in test [7]; 0.84% in test [8]; 4.49% in test [9]; 0.59% in [10]; 1.92% in test [11]; 1.51% in test [12]. The inhibition in test [13] worked out at 2.5%; in test [14] it was 1.39%; in [15], 1.94%; in test [16], 1.57%; in test [17], 12.7%; in [18], 7.46%. Further, the inhibition in test [19] was determined as 2.85%; in test [20], 0.09%.

As usually defined, the inhibition is the change of the read-out against control, counted positive when it falls.
